{"source": "PubChem BioAssay AID2417", "about": "(National Center for Advancing Translational Sciences (NCATS), 2010)", "note": "The whole screen tested about 140,000 compounds, of which about 4,300 (3.1%) were called active. Not shown: some 21% with an inconclusive outcome. For the sample, actives were picked, then their nearest neighbours and some compounds at random. Unmarked numbers belong to inactive results.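 Rule for the calls: active = readout at or below -70, meaning at least 70% loss of cells showing the perinucleolar compartment, a nuclear body marking cancer cells; inconclusive = readout between -30 and a set limit; inactive = the rest.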", "data": [{"experiment": "High Content Assay for Compounds that inhibit the Assembly of the Perinucleolar Compartment;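 note: plate controls were DMSO wells for no effect and camptothecin positive control wells for full effect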", "settings": "PC3M PTB-GFP, PNC prevalence imaging, 16 h; at 10 µM; stronger effect = lower value", "outline": "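PC3M cells stably expressing PTB-GFP, 750–1000 cells/well, treated 16 h at 37 °C with compound (23 nl of library stock), in duplicate. After paraformaldehyde fixation and Hoechst stain, imaged at 20x; PNC prevalence scored by image analysis.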", "values": [{"compound": "Fc1ccc2c(c1)C(c1cccnc1)=NNC(c1cccs1)=N2", "activity change (PNC), negative = inhibition": "17.9%"}, {"compound": "CC1(C)C(C=C(Cl)Cl)C1C(=O)N(Cc1ccc(Cl)cc1)C1CCS(=O)(=O)C1", "note": "(stereo not drawn)", "activity change (PNC), negative = inhibition": "32.1%"}, {"compound": "CCOC(=O)CSc1nnc(NC(=O)c2cccc(S(=O)(=O)N3CCCCC3)c2)s1", "activity change (PNC), negative = inhibition": "19.2%"}, {"compound": "O=C(/C=C/c1cccc([N+](=O)[O-])c1)NCCSCc1ccco1", "activity change (PNC), negative = inhibition": "-113% (active)"}, {"compound": "O=C(COC(=O)/C=C/c1cccc(Cl)c1)NCCc1ccccc1", "activity change (PNC), negative = inhibition": "-23.6%"}, {"compound": "Cc1cc(Nc2ccccc2)n(C(=O)c2ccc(N)cc2)n1", "activity change (PNC), negative = inhibition": "-86.2% (active)"}, {"compound": "Cc1cc(=O)[nH]c(SCc2cc(Cl)ccc2OC(F)F)n1", "activity change (PNC), negative = inhibition": "4.54%"}, {"compound": "CCCCNc1nc2c(c(=O)[nH]c(=O)n2C)n1CCOc1ccccc1", "activity change (PNC), negative = inhibition": "44.9%"}, {"compound": "C[C@@H](O)c1nc2ccccc2n1N", "activity change (PNC), negative = inhibition": "-14.7%"}, {"compound": "COCc1[nH]nc2c1C(C1C=CCCC1)C(C#N)=C(N)O2", "note": "(stereo not drawn)", "activity change (PNC), negative = inhibition": "-107% (active)"}, {"compound": "COc1ccc(S(=O)(=O)N2CCN(C(=O)c3cccs3)CC2)cc1OC", "activity change (PNC), negative = inhibition": "-15.3%"}, {"compound": "COC(=O)Cc1csc(/N=C/c2c(O)n(-c3cccc(C(F)(F)F)c3)c(=O)c3ccccc23)n1", "activity change (PNC), negative = inhibition": "-11.4%"}, {"compound": "Cc1ccc(-n2c(SCC(=O)Nc3ncc(Cl)cc3Cl)nc3ccccc32)cc1", "activity change (PNC), negative = inhibition": "-115% (active)"}, {"compound": "COc1cc(OC)cc(-c2nc3ccccc3c(=O)n2NC(=O)c2cccnc2Cl)c1", "activity change (PNC), negative = inhibition": "-30%"}, {"compound": "Cc1ccc(NC(=S)NC(=O)c2ccc(-c3ccccc3)cc2)c(C)c1", "activity change (PNC), negative = inhibition": "6.22%"}, {"compound": "COCCNC(=O)c1ccc(N2CCC3(CC2)OCCO3)c([N+](=O)[O-])c1", "activity change (PNC), negative = inhibition": "-24.5%"}, {"compound": "O=C(C/C(=N\\NC(=O)c1ccccc1Br)C(F)(F)F)c1cccs1", "activity change (PNC), negative = inhibition": "-25.7%"}, {"compound": "C[N+]1(CC(O)COc2ccccc2)CCN(C(=O)c2ccc([N+](=O)[O-])cc2)CC1", "note": "(stereo not drawn)", "activity change (PNC), negative = inhibition": "13%"}, {"compound": "CCCCC(C(=O)OCC(=O)c1ccc(OC)cc1)N1C(=O)c2ccccc2C1=O", "note": "(stereo not drawn)", "activity change (PNC), negative = inhibition": "-100% (active)"}, {"compound": "Cc1ccc(S(=O)(=O)NCC(=O)N2CCN(c3ccccn3)CC2)cc1", "activity change (PNC), negative = inhibition": "-10%"}, {"compound": "C/C(Cc1ccccc1)=N\\NC(=O)CNC(=O)c1cccc(Br)c1", "activity change (PNC), negative = inhibition": "19.9%"}, {"compound": "COc1cccc(N2CCN(C3CC(=O)N(c4ccc(Cl)cc4)C3=O)CC2)c1", "note": "(stereo not drawn)", "activity change (PNC), negative = inhibition": "-3.5%"}, {"compound": "CN(C)CCNC(=O)/C(=C/c1cccc([N+](=O)[O-])c1)NC(=O)c1ccccc1", "activity change (PNC), negative = inhibition": "-1.37%"}, {"compound": "CC(C)c1nccn1S(=O)(=O)c1cc([N+](=O)[O-])ccc1Cl", "activity change (PNC), negative = inhibition": "2.64%"}, {"compound": "N#Cc1ccc(N2Cc3ccccc3/C2=N/C(=O)Nc2ccc(Cl)cc2)cc1", "activity change (PNC), negative = inhibition": "16.1%"}, {"compound": "O=C(CSc1nc(-c2ccco2)cc(C(F)(F)F)n1)N1CCc2ccccc2C1", "activity change (PNC), negative = inhibition": "-123% (active)"}, {"compound": "CCOC(=O)c1ccc(NC(=O)CSc2nnc(COc3ccccc3OC)n2C)cc1", "activity change (PNC), negative = inhibition": "-83.9% (active)"}, {"compound": "O=C(O)CCC(=O)Nc1ccc(N2CCOCC2)cc1", "activity change (PNC), negative = inhibition": "-23.8%"}, {"compound": "Cc1ccccc1C(OCCN(C)C)C1CCCCC1", "note": "(stereo not drawn)", "activity change (PNC), negative = inhibition": "-5.25%"}, {"compound": "O=C(COC(=O)c1cc([N+](=O)[O-])ccc1NCc1ccccc1)NC1CCCCC1", "activity change (PNC), negative = inhibition": "50.7%"}, {"compound": "COc1ccc(/C=N/NC(=O)c2ccccc2)cc1OS(=O)(=O)c1ccccc1", "activity change (PNC), negative = inhibition": "45.9%"}, {"compound": "CCOC(=O)/C(=N\\Nc1cc(Cl)ccc1Cl)N1CCN(C)CC1", "activity change (PNC), negative = inhibition": "-27.3%"}, {"compound": "O=C(NC1CCC(O)CC1)c1ccc(S(=O)(=O)NCc2ccco2)cc1", "note": "(stereo not drawn)", "activity change (PNC), negative = inhibition": "-13.5%"}, {"compound": "NNC(=O)c1ccc(Cl)cc1Cl", "activity change (PNC), negative = inhibition": "5.71%"}, {"compound": "CCOc1nc(-c2ccc(OC)cc2)ccc1-c1noc(-c2cc(OC)c(OC)c(OC)c2)n1", "activity change (PNC), negative = inhibition": "-17.5%"}, {"compound": "Brc1ccc(C2CC(c3ccccc3)=Nc3ccccc3N2)cc1", "note": "(stereo not drawn)", "activity change (PNC), negative = inhibition": "-29.2%"}, {"compound": "O=C(NCc1ccccc1Cl)C1CCC(CNc2c(N3CCCCC3)c(=O)c2=O)CC1", "note": "(stereo not drawn)", "activity change (PNC), negative = inhibition": "42.7%"}, {"compound": "CC(NC(=O)C(=O)NN=C1CCC(C(C)(C)C)CC1)c1ccccc1", "note": "(stereo not drawn)", "activity change (PNC), negative = inhibition": "-5.42%"}, {"compound": "COc1ccccc1N1CCN(Cc2ccc(OC)c3ccccc23)CC1", "activity change (PNC), negative = inhibition": "-100% (active)"}, {"compound": "Cc1cc(C(=O)NNC(=S)NC(C)c2ccccc2)cs1", "note": "(stereo not drawn)", "activity change (PNC), negative = inhibition": "1.77%"}, {"compound": "O=C(CSCc1ccc(Cl)cc1)N1CCN(Cc2ccc3c(c2)OCO3)CC1", "activity change (PNC), negative = inhibition": "-86.5% (active)"}, {"compound": "CCCCOc1ccc(C(=O)NCC(=O)OCC(=O)N2CCN(S(=O)(=O)c3ccc(C)cc3C)CC2)cc1", "activity change (PNC), negative = inhibition": "24.8%"}, {"compound": "O=C(Nc1nc2ccccc2s1)c1ccc2c(c1)OCO2", "activity change (PNC), negative = inhibition": "62.8%"}, {"compound": "CC(OC(=O)c1ccccc1N1C(=O)C2C3CCC(C3)C2C1=O)C(=O)c1ccccc1", "note": "(stereo not drawn)", "activity change (PNC), negative = inhibition": "-15.7%"}, {"compound": "Cc1noc(NS(=O)(=O)c2ccc(N/C=C/C(=O)c3ccccc3)cc2)c1C", "activity change (PNC), negative = inhibition": "34.4%"}, {"compound": "COC(=O)c1ccccc1NC(=O)CSc1ccccn1", "activity change (PNC), negative = inhibition": "6.08%"}, {"compound": "CCOC(=O)CNC(=O)CSc1nnnn1-c1cc(C)ccc1C", "activity change (PNC), negative = inhibition": "-8.66%"}, {"compound": "CC(C)(C)c1cc(CN2CCN(CCC#N)CC2)cc(C(C)(C)C)c1O", "activity change (PNC), negative = inhibition": "-122% (active)"}, {"compound": "O=C(Nc1ccccc1F)c1ccccc1-c1ccc(C(F)(F)F)cc1", "activity change (PNC), negative = inhibition": "16.7%"}, {"compound": "O=C(O)c1cccc(N=NN2CCCCCC2)c1", "activity change (PNC), negative = inhibition": "12.1%"}, {"compound": "CCC(=O)Nc1c(C)n[nH]c1C", "activity change (PNC), negative = inhibition": "0.725%"}, {"compound": "C=CCNCCCCOc1ccccc1", "activity change (PNC), negative = inhibition": "-6.05%"}, {"compound": "CCn1c(COc2cccc(OC)c2)nnc1SCC(=O)N1CCOCC1", "activity change (PNC), negative = inhibition": "-11.5%"}, {"compound": "Cc1cc(Cl)c(S(=O)(=O)Nc2ccc3c(c2)OCCO3)cc1OCC(N)=O", "activity change (PNC), negative = inhibition": "-121% (active)"}, {"compound": "Cc1nn(Cc2ccc(F)cc2)c(C)c1NC(=O)c1cccnc1Cl", "activity change (PNC), negative = inhibition": "-102% (active)"}, {"compound": "COc1ccc(-n2c(C)cc(C(=O)CN3C(=O)NC4(CCc5ccccc54)C3=O)c2C)cc1", "note": "(stereo not drawn)", "activity change (PNC), negative = inhibition": "-15%"}, {"compound": "CCCCOC(=O)Cn1c(=N)n(CCN(CC)CC)c2ccccc21", "activity change (PNC), negative = inhibition": "33.2%"}, {"compound": "CC(=O)N1c2ccccc2N(Cc2ccc([N+](=O)[O-])cc2)C(=O)C1(C)C", "activity change (PNC), negative = inhibition": "13.5%"}, {"compound": "COC(=O)c1c(NC(=O)c2cccs2)sc2c1CCCC2", "activity change (PNC), negative = inhibition": "-6.02%"}, {"compound": "COC(=O)[C@@H]1CC[C@H](C)[C@@H](c2ccc(C)cc2)N1C(=O)c1ccc(/C=N/O[C@H](C)c2cn([C@@H]3COC[C@H]3O)nn2)cc1", "activity change (PNC), negative = inhibition": "39.9%"}, {"compound": "CC1(C)CC(=O)NC=C(c2ccccc2)C1", "activity change (PNC), negative = inhibition": "20.5%"}, {"compound": "Cc1ccc(-c2nc(CS(=O)CC(=O)N3CCN(c4ncccn4)CC3)c(C)o2)cc1", "note": "(stereo not drawn)", "activity change (PNC), negative = inhibition": "11.5%"}, {"compound": "CCOC(=O)C1=C(C)NC(=S)NC1c1cccs1", "note": "(stereo not drawn)", "activity change (PNC), negative = inhibition": "-93.3% (active)"}]}]}
